Source: ChEMBL document CHEMBL3988442, “University of Dundee, Small-Polar-MMV Screening Library” (2021)
The whole screen tested about 48,000 compounds, of which about 13,000 (27%) showed an effect of 50% or more. The list shows a part of the results.

These compounds were tested on Wolbachia pipientis (assay: Anti-Wolbachia Cell-Based Screen). Settings: 5 µM.
Assay type: functional
Parameters: scale not given: in the data most compounds retested in dose-response had high values

Point of comparison: `Cn1c2ccc(F)cc2c2ncn(CCN3CCOCC3)c(=O)c21`, “Percent Effect” value 129.5%. Against it:
- O=C(Nc1ccc(N2CCOCC2)nc1)N1CCc2sccc2C1 — lower, -5.037%
- Cc1nn(C)c(Oc2ccccc2)c1CNC1CCOc2ccccc21 (stereo not drawn) — lower, 17.34%
- CC(C)c1ccc(/C=C/CC(=O)NC2CCS(=O)(=O)CC2)cc1 — lower, -29.94%
- CC(=O)c1cccc(OCCCC(=O)N(C)Cc2cnn(C)c2)c1 — lower, -7.913%
- N#CC1(NC(=O)COC(=O)Cn2cccn2)CCCC1 — lower, 0.9044%
- N#Cc1ccnc(SCC2CN=C(N3CCOCC3)S2)c1 (stereo not drawn) — lower, 11.27%
- O=C(CC1CC1)N[C@@H]1CN(C(=O)c2ccsc2)C[C@@H]2CCCO[C@@H]21 — lower, 100.4%
- O=C(CC1CC1)N[C@@H]1CN(C(=O)c2ccoc2)C[C@@H]2CCCO[C@@H]21 — lower, 95.5%
- O=C(CC1CC1)N[C@@H]1CN(c2ncccn2)C[C@@H]2CCCO[C@@H]21.O=C(O)C(F)(F)F — lower, -2.682%
- COc1ccc(CN2C[C@@H]3CCCO[C@@H]3[C@H](NC(=O)CC3CC3)C2)cc1 — lower, -5.236%
- O=C(c1cccs1)N1C[C@H]2CC[C@@]3(N=C(c4ccccc4)NC3=O)[C@H]2C1 — lower, 7.494%
- O=C(CC1CC1)N[C@@H]1CN(C(=O)c2cccs2)C[C@@H]2CCCO[C@@H]21 — lower, 73.18%
- Cc1occc1C(=O)N1CC[C@@H]2[C@@H](CO[C@H]2CNS(C)(=O)=O)C1 — lower, -7.18%
- O=C(CC1CC1)N[C@@H]1CN(Cc2nccs2)C[C@@H]2CCCO[C@@H]21 — lower, -7.838%
- Cc1occc1C(=O)N1C[C@@H]2CN(S(C)(=O)=O)CCO[C@@H]2C1 — lower, -6.506%
- O=C(CC1CC1)N[C@@H]1CN(Cc2ccc(F)cc2)C[C@@H]2CCCO[C@@H]21.O=C(O)C(F)(F)F — lower, -7.276%
- Cc1occc1C(=O)N1C[C@@H]2CCCO[C@@H]2[C@H](NS(C)(=O)=O)C1 — lower, 108.4%
- CCn1ccnc1CN1CCCN(CC2CC2)C(C(C)C)C1 (stereo not drawn) — lower, -2.193%
- Cc1nnsc1CN1CCCC1c1nc(-c2ccccc2)no1 (stereo not drawn) — lower, 16.39%
- Cc1csc([C@@H]2C[C@@H]3CCN(Cc4cnn(C)c4)C[C@H]3O2)n1 — lower, -7.419%
- CN1CCC(N(C)C(=O)CSc2ccc(F)c(F)c2)C1=O (stereo not drawn) — lower, -7.197%
- Cc1ccc([C@@H]2CN(C(=O)c3ccoc3C)C[C@H]2NC(=O)C2CC2)cc1 — lower, -4.07%
- Cc1occc1C(=O)N1C[C@@H]2CCCO[C@@H]2[C@H](NC(=O)CC2CC2)C1 — lower, 111.2%
- CCOCCN1CCN(Cc2nc(C)no2)CC1CC (stereo not drawn) — lower, -13.77%
- CCOCCN1CCN(CC(=O)N2CCCC2)CC1CC (stereo not drawn) — lower, 98.08%
- CCOCCN1CCN(CC(=O)N2CCC2)CC1CC (stereo not drawn) — lower, 109.6%
- CCOCCN1CCN(CC(=O)N2CCCC2)CC1C (stereo not drawn) — lower, -3.155%
- CCOCCN1CCN(CCC(=O)N2CCCCC2)CC1C (stereo not drawn) — lower, -8.269%
- CCOCCN1CCN(CC(=O)NC2(C#N)CCCC2)CC1CC (stereo not drawn) — lower, -13.43%
- O=C1C=CC=N/C1=C(/O)NCCNS(=O)(=O)N1CCCCCC1 — lower, -2.703%
- CC(=O)NCc1noc2c1CN(Cc1ccsc1)CC2 — lower, -0.8794%
- COC(=O)CNC(=O)c1ccc(OC2CCN(S(C)(=O)=O)CC2)c(Cl)c1 — lower, -7.47%
- CCc1cnc(CN(C(C)=O)C2CCN(CCc3ccccc3)C2)o1 (stereo not drawn) — lower, 104.1%
- CCc1cnc(CN(C(C)=O)C2CCN(CCc3ccccn3)C2)o1 (stereo not drawn) — lower, 119.1%
- CCc1cnc(CN(C(C)=O)C2CCN(CCc3cnn(C)c3)C2)o1 (stereo not drawn) — lower, 11.37%
- CCc1cnc(CN(C(C)=O)C2CCN(CCc3ccncc3)C2)o1 (stereo not drawn) — lower, 111.3%
- CCc1cnc(CN(C)C2CCN(CCc3ccccn3)C2)o1 (stereo not drawn) — lower, -9.613%
- CN(CCC#N)C(=O)CSc1cc(F)ccc1F — lower, 10.19%
- COCCS(=O)(=O)Nc1cc(Cl)ccn1 — lower, 7.348%
- CC(=O)N1N=C(c2ccco2)OC1C(=O)N(CC(C)C)CC(C)C (stereo not drawn) — lower, 91.49%
- CCNC(=O)C1CCN(c2nc(-c3ccco3)nc3c2CCNCC3)C1 (stereo not drawn) — lower, 5.847%
- CC(C)CN(Cc1nnc(-c2ccco2)o1)CC(C)C — lower, -6.92%
- CC(=O)N1N=C(c2ccco2)OC1C(=O)NCC(C)C (stereo not drawn) — lower, 108.9%
- CC(C)CN(Cc1cnn(C)c1)C(=O)C1COc2ccccc2C1 (stereo not drawn) — lower, -20.05%
- CCCNC(=O)CCNC(=O)Cc1nc(-c2ccco2)oc1C — lower, -2.58%
- Cc1noc(C)c1CN1CC[C@H](OCC2CC2)[C@@H](Cc2ccccc2)C1 — lower, -6.774%
- CN(CC1(CO)CCC1)C(=O)C1CCC(=O)N(Cc2ccc(Cl)cc2)C1 (stereo not drawn) — lower, 0.1062%
- O=C(Nc1ccc(-n2cccn2)cc1)N1CCOCC(O)C1 (stereo not drawn) — lower, 0.445%
- O=C(O)C(F)(F)F.O=C(O)C(F)(F)F.O=C(c1ccncc1)N1CCOC2(COCCN(c3cccnc3)C2)C1 (stereo not drawn) — lower, -8.352%
- O=C(O)C(F)(F)F.O=C(c1cccs1)N1CCOCC2(C1)CN(c1cccnc1)C(=O)CO2 (stereo not drawn) — lower, 114.5%
- O=C(c1cccs1)N1CCOCC2(C1)CN(c1ccccc1)C(=O)CO2 (stereo not drawn) — lower, 85.77%
- O=C(O)C(F)(F)F.O=C(c1ccco1)N1CCOCC2(C1)CN(c1cccnc1)C(=O)CO2 (stereo not drawn) — lower, 102.4%
- Cc1cc(C)c(OCC(=O)NS(=O)(=O)c2cccnc2)c(C)c1 — lower, -6.374%
- COc1ccc(C)cc1C1(CNc2cncc(Cl)n2)CCOCC1 — lower, -4.03%
- COC(=O)CCNC(=O)c1cc(Br)c2c(c1)OCCO2 — lower, -24.52%
- O[C@@H]1CN(c2nc3ccccc3s2)CC[C@H]1c1ccc2c(c1)OCO2 — lower, 110.1%
- c1ccc2sc(N3CCOC(Cn4cccn4)C3)nc2c1 (stereo not drawn) — lower, 4.7%
- CN1CCN(C2CCN(c3cnc4ccccc4n3)CC2)C1=O — lower, 19.91%
- O[C@@H]1CN(c2cnc3ccccc3n2)CC[C@H]1c1ccc2c(c1)OCO2 — lower, 98.83%
- O=C(NC1CC1)C1CN(c2nc3ccccc3s2)CCN1 (stereo not drawn) — lower, -6.534%
- O[C@@H]1CN(c2nc3ccccc3o2)CC[C@H]1c1ccc2c(c1)OCO2 — lower, 107.9%
- c1ccc2oc(N3CCC(c4nncn4C4CC4)CC3)nc2c1 — lower, -9.735%
- CN(C)CC1CN(c2cnc3ccccc3n2)CCO1 (stereo not drawn) — lower, 11.03%
- O=C(N[C@@H]1CCN(c2nc3ccccc3o2)C[C@H]1O)c1cnccn1 — lower, 6.046%
- CCNC(=O)NC[C@H]1COCc2nc3cc(OC)ccc3n21 — lower, 0.3029%
- CCN(CC)C(=O)CN(C)C(=O)c1cccn1CCc1ccccc1 — lower, 1.592%
- CNC(=O)[C@H]1C[C@@H]2CN(C(=O)NC(C)C)C[C@H]1O2 — lower, -20.87%
- COc1ccc(OC)c(-n2cnnc2COC(C)C)c1 — lower, -1.207%
- O=c1c2cccc(C(F)(F)F)c2ncn1CCN1CCNCC1 — lower, -10.29%
- Cc1ccc(-c2c(-c3ccccc3)ncn2CCCN2CCOCC2)o1 — lower, -10.17%
- Cn1c2ccc(F)cc2c2ncn(CCCN(CCO)CCO)c(=O)c21 — lower, 122.3%
- CC(C(=O)Nc1cccc(F)c1)N(C)CCN1CCOCC1 (stereo not drawn) — lower, 11.62%
- O=c1c2cccc(F)c2ncn1CCN1CCNCC1 — lower, -5.542%
- Cn1c2ccccc2c2ncn(CCCN3CCOCC3)c(=O)c21 — lower, 106.3%
- Cc1nc(-c2c(-c3ccccc3)ncn2CCCN2CCOCC2)c[nH]1 — lower, -4.456%
- O=c1c2c(ncn1CCCO)nc1n2CCC1 — lower, -24.45%
- Cc1cc(C)c2ncn(CCOCCO)c(=O)c2c1 — lower, -8.527%
- O=c1c2cccc(F)c2ncn1CCN1CCOCC1 — lower, 0.8234%
- Cn1c2ccccc2c2ncn(CCN3CCOCC3)c(=O)c21 — lower, 100.8%
- CS(=O)(=O)c1ccc(NC(=O)NCc2ccc(F)cc2)cn1 — lower, 9.509%
- CN(CC1(CO)CC1)C(=O)C1CCC(=O)N(Cc2ccc(Cl)cc2)C1 (stereo not drawn) — lower, -2.442%
- O=C(O)C(F)(F)F.O=C1C[C@@H]2[C@H](CCN2Cc2ccco2)N1c1ccsc1 — lower, 5.007%
- CC(C)(C)OC(=O)N1CC(=O)N(Cc2ccco2)CC(O)C1 (stereo not drawn) — lower, 112.7%
- CC(C)(C)C(=O)N1CC(=O)N(Cc2ccco2)CC(O)C1 (stereo not drawn) — lower, 96.28%
- O=C([C@H]1COC[C@H]2CN(Cc3ccco3)C[C@H]21)N1CCCO1 — lower, -9.766%
- O=C1CN(C(=O)C2CCCCC2)CC(O)CN1Cc1ccco1 (stereo not drawn) — lower, 88.46%
- CC(C)(C)OC(=O)N1CCCN(Cc2ccon2)c2ccccc21 — lower, 7.757%
- CC(C)COC(=O)N1CC(=O)N(Cc2ccco2)CC(O)C1 (stereo not drawn) — lower, 111.6%
- O=C(NCCc1cccnc1)C1CCCN(Cc2ccco2)C1 (stereo not drawn) — lower, -20.69%
- CC(C)c1cc(C(=O)N2CCN(Cc3ccco3)CC2)n[nH]1 — lower, 11.56%
- CC(=O)N1CCC(CSCc2ccco2)CC1 — lower, -2.113%
- CC(NCc1ccc(-c2ccc(F)cc2)o1)c1nnc2n1CCC2 (stereo not drawn) — lower, 11.28%
- CNC(=O)c1ccc(NC2CCN(CC(F)(F)F)C2=O)cc1Cl (stereo not drawn) — lower, 5.324%
- Cc1ccc(C(NC(=O)CN2CCc3c(ncn3C)C2)C2CC2)cc1 (stereo not drawn) — lower, 0.6431%
- O=C(CN1C(=O)CCC1=O)N1CCC(CSCc2ccco2)CC1 — lower, -7.09%
- CC(C)CC(=O)N1CC(=O)N(Cc2ccco2)CC(O)C1 (stereo not drawn) — lower, 81.13%
- O=C(CN1C(=O)CCC1=O)N1CCC(S(=O)(=O)Cc2ccco2)CC1 — lower, 3.229%
